Assay results as given in the supplement of paper PMC10849652.
Targets with a hit are over-represented here; the source holds about 8,800 in all. About 0.5% of all pairs of compound and target were hits.

How the values were obtained:
Test in all cases: log2 fold change, soluble protein after heating vs DMSO (PISA); higher = thermal stabilisation; K562 lysate, 10 uM; active = over 0.2 and 3.5 SD of the protein, either way, in both replicates (recomputed)
erlotinib = compound: C#Cc1cccc(Nc2ncnc3cc(OCCOC)c(OCCOC)cc23)c1 [erlotinib]
How it was run: (§1)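 Soluble protein was defined as the supernatant remaining after 21,000xg for 90 min, following pooling of heated aliquots and adjustment to 0.5% NP-40 at 4°C. Before that, crude K562 extract at 1 mg/mL protein in PBS pH 7.4 with 1 mM MgCl2 was treated with 10 μM compound for 30 min and heated for 3 min across 48°C-58°C. Quantification used TMTpro 16plex LC-MS/MS with channel sums equalised, and values are log-two fold changes in thermal stability relative to solvent controls from duplicates.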

[1] = compound: C/C(=N\NC(=O)C1=CC(=CC=C1)S(=O)(=O)N2CCOCC2)/C3=C(C=CC(=C3)Cl)O
How it was run: as §1

[2] = compound: C1=CC(=CC=C1C2=NC3=C(N2)C=C(C=C3)C(=O)N)OC4=CC=C(C=C4)Cl
How it was run: as §1

[3] = compound: C1=CC2=C(C=CC(=C2)/C=C\3/C(=O)NC(=NCC4=CC=CS4)S3)N=C1
How it was run: as §1

[4] = compound: C1=CC2=NC=CN=C2C=C1/C=C/3\C(=O)NC(=O)S3
How it was run: as §1

[5] = compound: C1=CC=C(C=C1)C2=NC(=C(N2)C3=CC=NC=C3)C4=CC(=C(C=C4)Cl)O
How it was run: as §1

[6] = compound: C1=CC=C2C(=C1)C3=NNC4=CC=CC(=C43)C2=O
How it was run: as §1

[7] = compound: C1CCN(C1)C(=O)NC2=CC=CC(=C2)NC3=NC=C(C(=N3)NCCC4=CN=CN4)Br
How it was run: as §1

[8] = compound: C1CN(CCC1(CC2=CC=C(C=C2)Cl)N)C3=NC=NC4=C3C=CN4
How it was run: as §1

IRAK-1-4 Inhibitor I = compound: C1COCCN1CCN2C3=CC=CC=C3N=C2NC(=O)C4=CC(=CC=C4)[N+](=O)[O-] [IRAK-1-4 Inhibitor I]
How it was run: as §1

Measured: log2 fold change

SSNA1 (UniProt O43805)
inactive: erlotinib -0.004 | [1] -0.04 | [2] -0.013 | [3] 0.07 | [4] -0.036 | [5] 0.04 | [6] -0.03 | [7] -0.002 | [8] 0.066 | IRAK-1-4 Inhibitor I 0.018

SSB (UniProt E7ERC4)
inactive: erlotinib -0.03 | [1] 0.071 | [2] -0.063 | [3] 0 | [4] 0.02 | [5] 0.015 | [6] -0.142 | [7] 0.089 | [8] 0.01 | IRAK-1-4 Inhibitor I -0.043

SMG5 (UniProt Q9UPR3)
Chain of UniProt Q9UPR3 (Q9UPR3 whole entry, looked up): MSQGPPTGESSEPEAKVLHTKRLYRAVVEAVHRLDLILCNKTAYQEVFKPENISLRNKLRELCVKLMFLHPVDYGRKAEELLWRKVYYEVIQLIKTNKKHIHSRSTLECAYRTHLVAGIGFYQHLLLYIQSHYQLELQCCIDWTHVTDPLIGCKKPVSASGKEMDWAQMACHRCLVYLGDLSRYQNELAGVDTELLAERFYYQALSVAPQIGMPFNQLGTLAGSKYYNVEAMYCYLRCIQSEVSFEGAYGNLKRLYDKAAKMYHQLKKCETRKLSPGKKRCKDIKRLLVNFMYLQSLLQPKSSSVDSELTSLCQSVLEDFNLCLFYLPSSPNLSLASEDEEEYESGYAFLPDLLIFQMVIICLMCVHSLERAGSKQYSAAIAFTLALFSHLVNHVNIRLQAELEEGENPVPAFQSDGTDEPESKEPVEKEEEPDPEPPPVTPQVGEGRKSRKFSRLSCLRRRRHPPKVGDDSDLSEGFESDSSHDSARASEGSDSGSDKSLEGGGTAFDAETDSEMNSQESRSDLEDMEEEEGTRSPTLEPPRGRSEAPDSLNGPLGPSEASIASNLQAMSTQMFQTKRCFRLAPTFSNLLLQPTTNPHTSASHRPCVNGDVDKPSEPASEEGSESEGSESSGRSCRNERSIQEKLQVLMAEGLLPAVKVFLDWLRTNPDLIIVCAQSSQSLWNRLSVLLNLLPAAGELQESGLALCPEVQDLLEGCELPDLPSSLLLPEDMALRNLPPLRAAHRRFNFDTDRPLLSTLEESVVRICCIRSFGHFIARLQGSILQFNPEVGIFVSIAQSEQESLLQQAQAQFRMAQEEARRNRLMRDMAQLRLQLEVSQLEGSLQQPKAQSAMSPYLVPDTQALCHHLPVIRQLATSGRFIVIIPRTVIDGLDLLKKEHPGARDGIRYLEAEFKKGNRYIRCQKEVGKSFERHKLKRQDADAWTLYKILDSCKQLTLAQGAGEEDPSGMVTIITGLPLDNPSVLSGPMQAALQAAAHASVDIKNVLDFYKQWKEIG
inactive: erlotinib -0.037 | [1] -0.038 | [2] 0.028 | [3] -0.008 | [4] -0.012 | [5] -0.074 | [6] -0.035 | [7] -0.004 | [8] -0.043 | IRAK-1-4 Inhibitor I 0.007

STN1 (UniProt Q9H668)
inactive: erlotinib -0.126 | [1] 0.049 | [2] 0.142 | [3] 0.075 | [4] -0.098 | [5] 0.019 | [6] -0.061 | [7] -0.045 | [8] 0.043 | IRAK-1-4 Inhibitor I 0.034

SLC25A17 (UniProt O43808)
Chain of UniProt O43808 (O43808 whole entry, looked up): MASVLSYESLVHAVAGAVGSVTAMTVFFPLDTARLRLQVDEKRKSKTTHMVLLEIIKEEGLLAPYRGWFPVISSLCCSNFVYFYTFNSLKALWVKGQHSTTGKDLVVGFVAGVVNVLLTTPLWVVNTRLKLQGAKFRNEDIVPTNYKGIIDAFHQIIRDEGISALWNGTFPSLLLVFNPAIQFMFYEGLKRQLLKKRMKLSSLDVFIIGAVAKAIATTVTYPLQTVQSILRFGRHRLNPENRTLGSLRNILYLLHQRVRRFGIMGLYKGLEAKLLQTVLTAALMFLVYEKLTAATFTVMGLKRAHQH
inactive: erlotinib 0.035 | [1] 0.057 | [2] 0.061 | [3] 0.014 | [4] -0.015 | [5] 0.012 | [6] -0.021 | [7] 0.012 | [8] 0.03 | IRAK-1-4 Inhibitor I 0.056

SND1 (UniProt Q7KZF4)
Chain of UniProt Q7KZF4 (Q7KZF4 whole entry, looked up): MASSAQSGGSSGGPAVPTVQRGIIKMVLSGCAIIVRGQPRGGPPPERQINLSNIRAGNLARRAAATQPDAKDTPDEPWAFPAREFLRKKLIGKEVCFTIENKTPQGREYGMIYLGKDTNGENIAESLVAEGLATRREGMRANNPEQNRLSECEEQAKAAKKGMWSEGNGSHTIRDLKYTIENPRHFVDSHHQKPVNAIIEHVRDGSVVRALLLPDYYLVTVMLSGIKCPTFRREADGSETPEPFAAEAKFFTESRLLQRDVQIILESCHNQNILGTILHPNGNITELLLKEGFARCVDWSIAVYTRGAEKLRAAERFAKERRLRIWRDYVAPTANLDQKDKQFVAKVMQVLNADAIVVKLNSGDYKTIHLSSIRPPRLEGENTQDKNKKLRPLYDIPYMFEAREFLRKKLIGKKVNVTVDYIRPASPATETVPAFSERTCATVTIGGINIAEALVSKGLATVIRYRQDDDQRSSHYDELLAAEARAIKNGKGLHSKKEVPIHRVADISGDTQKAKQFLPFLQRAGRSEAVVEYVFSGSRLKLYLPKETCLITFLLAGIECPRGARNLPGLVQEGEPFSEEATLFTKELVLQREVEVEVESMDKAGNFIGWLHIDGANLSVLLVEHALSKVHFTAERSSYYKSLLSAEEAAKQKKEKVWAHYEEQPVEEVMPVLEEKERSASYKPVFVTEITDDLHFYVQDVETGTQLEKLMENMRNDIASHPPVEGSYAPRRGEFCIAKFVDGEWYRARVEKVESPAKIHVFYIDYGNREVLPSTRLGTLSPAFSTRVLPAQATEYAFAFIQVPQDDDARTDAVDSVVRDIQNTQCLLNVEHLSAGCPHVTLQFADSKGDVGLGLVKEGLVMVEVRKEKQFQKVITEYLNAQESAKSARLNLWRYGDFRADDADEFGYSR
inactive: erlotinib 0.022 | [1] 0.042 | [2] -0.009 | [3] 0.007 | [4] 0.031 | [5] 0.017 | [6] -0.042 | [7] 0.005 | [8] -0.005 | IRAK-1-4 Inhibitor I -0.012

SMC2 (UniProt O95347)
inactive: erlotinib -0.001 | [1] -0.011 | [2] -0.011 | [3] 0.001 | [4] 0.012 | [5] 0.013 | [6] -0.036 | [7] 0.003 | [8] -0.008 | IRAK-1-4 Inhibitor I -0.019

SYNRG (UniProt Q9UMZ2)
inactive: erlotinib 0.029 | [1] -0.037 | [2] 0.078 | [3] 0.015 | [4] -0.012 | [5] -0.019 | [6] -0.01 | [7] -0.004 | [8] 0.021 | IRAK-1-4 Inhibitor I 0.016

SOAT1 (UniProt P35610)
Chain of UniProt P35610 (P35610 whole entry, looked up): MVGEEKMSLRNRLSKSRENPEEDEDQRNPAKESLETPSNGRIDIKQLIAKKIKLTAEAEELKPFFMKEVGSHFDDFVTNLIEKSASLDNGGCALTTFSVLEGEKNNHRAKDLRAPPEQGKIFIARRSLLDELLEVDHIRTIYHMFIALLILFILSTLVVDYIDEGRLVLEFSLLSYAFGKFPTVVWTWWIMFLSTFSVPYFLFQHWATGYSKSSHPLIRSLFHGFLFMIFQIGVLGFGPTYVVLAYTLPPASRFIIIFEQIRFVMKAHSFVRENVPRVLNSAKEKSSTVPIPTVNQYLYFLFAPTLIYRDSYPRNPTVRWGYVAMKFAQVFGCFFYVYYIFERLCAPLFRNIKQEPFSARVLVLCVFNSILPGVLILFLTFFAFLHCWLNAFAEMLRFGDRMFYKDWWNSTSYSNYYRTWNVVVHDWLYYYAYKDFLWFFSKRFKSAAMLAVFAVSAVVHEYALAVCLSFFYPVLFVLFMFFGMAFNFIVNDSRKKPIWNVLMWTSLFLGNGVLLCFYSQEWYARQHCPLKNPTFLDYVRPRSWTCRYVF
inactive: erlotinib 0.06 | [1] -0.007 | [2] -0.042 | [3] 0 | [4] -0.048 | [5] 0.056 | [6] -0.058 | [7] -0.056 | [8] -0.019 | IRAK-1-4 Inhibitor I 0

SHKBP1 (UniProt Q8TBC3)
Chain of UniProt Q8TBC3 (Q8TBC3 whole entry, looked up): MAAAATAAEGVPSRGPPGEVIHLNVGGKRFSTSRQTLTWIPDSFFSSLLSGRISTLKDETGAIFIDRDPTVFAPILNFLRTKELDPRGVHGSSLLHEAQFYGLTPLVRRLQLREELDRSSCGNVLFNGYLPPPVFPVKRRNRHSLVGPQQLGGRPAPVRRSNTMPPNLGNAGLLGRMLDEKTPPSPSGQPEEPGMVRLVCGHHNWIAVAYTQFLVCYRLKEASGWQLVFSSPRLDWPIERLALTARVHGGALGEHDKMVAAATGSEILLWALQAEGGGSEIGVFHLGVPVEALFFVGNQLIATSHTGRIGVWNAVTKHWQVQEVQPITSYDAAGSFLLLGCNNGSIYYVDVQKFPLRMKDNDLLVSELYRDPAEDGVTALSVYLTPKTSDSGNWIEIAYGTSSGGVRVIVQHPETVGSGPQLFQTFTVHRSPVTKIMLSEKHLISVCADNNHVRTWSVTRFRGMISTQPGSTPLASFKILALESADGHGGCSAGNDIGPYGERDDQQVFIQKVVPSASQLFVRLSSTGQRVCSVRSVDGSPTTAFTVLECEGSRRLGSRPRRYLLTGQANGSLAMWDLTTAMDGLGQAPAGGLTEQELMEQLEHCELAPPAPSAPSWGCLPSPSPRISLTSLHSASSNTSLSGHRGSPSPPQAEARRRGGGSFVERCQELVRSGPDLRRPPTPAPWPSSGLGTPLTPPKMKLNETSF
inactive: erlotinib -0.005 | [1] -0.064 | [2] 0.058 | [3] 0.004 | [4] 0.011 | [5] 0.01 | [6] -0.018 | [7] 0.076 | [8] 0.189 | IRAK-1-4 Inhibitor I 0.022

SKA3 (UniProt Q8IX90)
inactive: erlotinib 0.018 | [1] -0.081 | [2] 0.02 | [3] -0.01 | [4] -0.052 | [5] -0.022 | [6] 0.001 | [7] -0.02 | [8] 0.042 | IRAK-1-4 Inhibitor I 0.013

STAU1 (UniProt O95793)
Chain of UniProt O95793 (O95793 whole entry, looked up): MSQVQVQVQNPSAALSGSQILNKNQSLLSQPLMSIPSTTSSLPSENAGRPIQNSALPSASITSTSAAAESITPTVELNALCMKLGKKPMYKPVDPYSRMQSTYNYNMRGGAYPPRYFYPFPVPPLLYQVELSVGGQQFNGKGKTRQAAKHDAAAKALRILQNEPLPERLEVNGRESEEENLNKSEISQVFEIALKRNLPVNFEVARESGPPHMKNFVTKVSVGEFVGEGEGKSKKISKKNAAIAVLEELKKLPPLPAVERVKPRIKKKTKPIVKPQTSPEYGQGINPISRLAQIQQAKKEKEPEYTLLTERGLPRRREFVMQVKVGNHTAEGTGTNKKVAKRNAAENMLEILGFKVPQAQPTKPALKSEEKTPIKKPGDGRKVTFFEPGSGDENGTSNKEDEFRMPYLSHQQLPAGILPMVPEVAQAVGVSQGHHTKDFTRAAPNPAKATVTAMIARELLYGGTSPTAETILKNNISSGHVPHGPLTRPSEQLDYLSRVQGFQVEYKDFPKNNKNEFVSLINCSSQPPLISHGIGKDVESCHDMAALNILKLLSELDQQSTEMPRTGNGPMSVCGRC
inactive: erlotinib 0.02 | [1] -0.001 | [2] -0.032 | [3] 0.002 | [4] -0.016 | [5] -0.08 | [6] -0.007 | [7] -0.018 | [8] -0.003 | IRAK-1-4 Inhibitor I 0.055

TAF9 (UniProt Q16594)
inactive: erlotinib 0.022 | [1] 0.009 | [2] 0.081 | [3] 0.056 | [4] 0.002 | [5] 0.013 | [6] -0.052 | [7] -0.08 | [8] 0.084 | IRAK-1-4 Inhibitor I 0.032

SPATA5L1 (UniProt Q9BVQ7)
Chain of UniProt Q9BVQ7 (Q9BVQ7 whole entry, looked up): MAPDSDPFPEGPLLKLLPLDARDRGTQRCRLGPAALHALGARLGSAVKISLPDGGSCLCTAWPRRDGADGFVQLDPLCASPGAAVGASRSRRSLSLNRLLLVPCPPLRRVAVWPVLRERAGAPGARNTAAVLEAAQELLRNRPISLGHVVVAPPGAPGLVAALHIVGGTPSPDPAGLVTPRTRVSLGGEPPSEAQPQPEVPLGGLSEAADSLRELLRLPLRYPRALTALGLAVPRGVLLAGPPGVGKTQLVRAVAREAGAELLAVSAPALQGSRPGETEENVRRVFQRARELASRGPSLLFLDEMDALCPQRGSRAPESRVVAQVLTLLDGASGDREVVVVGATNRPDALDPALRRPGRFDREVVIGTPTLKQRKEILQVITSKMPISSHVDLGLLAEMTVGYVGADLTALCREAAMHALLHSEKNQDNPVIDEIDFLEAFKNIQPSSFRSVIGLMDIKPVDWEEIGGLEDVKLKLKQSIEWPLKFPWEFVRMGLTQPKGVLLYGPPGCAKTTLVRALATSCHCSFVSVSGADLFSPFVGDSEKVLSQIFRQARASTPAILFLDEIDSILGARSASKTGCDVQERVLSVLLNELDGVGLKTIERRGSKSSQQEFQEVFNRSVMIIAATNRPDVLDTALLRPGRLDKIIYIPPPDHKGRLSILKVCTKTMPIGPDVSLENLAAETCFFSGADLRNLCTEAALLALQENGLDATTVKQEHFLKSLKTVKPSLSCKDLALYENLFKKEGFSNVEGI
inactive: erlotinib 0.09 | [1] -0.053 | [2] -0.017 | [3] 0.044 | [4] 0.004 | [5] 0.069 | [6] 0.01 | [7] 0.027 | [8] 0.032 | IRAK-1-4 Inhibitor I 0.015

SRSF2 (UniProt Q01130)
Chain of UniProt Q01130 (Q01130 whole entry, looked up): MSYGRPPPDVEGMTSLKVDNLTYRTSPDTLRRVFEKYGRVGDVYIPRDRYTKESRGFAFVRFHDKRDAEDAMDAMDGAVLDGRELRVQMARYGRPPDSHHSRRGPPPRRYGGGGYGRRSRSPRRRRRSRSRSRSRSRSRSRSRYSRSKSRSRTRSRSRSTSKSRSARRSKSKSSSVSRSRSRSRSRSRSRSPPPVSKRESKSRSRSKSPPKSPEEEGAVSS
inactive: erlotinib 0.005 | [1] 0.041 | [2] 0.026 | [3] -0.038 | [4] -0.018 | [5] -0.017 | [6] -0.031 | [7] 0.023 | [8] -0.037 | IRAK-1-4 Inhibitor I 0.04
